Source: PubChem BioAssay (National Center for Advancing Translational Sciences (NCATS))
p53ts 32C kill: cytotoxicity in p53ts cells at permissive temperature. 130,000 tested, 0.93% active. H1299-p53A138V at 32C, ATP luminescence viability, 24 h. AID 924. Potency, µM (doses to about 46.1 µM), usual class: cytotoxic; also: nearly all actives have a fitted effect of over 55% in size
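Viability by ATPlite luminescence after 24 h compound treatment (up to 46 uM) at the permissive 32C. Cells are H1299 carrying p53 A138V. Scale runs from DMSO basal to 100 uM tamoxifen as full kill; AC50 from Hill fits.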
Hsp90 Hop PPI: changes Hsp90-Hop TPR2A binding signal, up or down. AlphaScreen TPR2A-His6 binding biotin-Hsp90 C-terminal peptide. 71,000 tested, 0.44% active. Potency, µM (titrated, usually from 57 µM). AID 595; active = well fitted curve in either direction with a large enough effect; inconclusive = small, poorly fitted or top-dose-only effect, or another doubt
FLuc inh: blocks Photinus pyralis firefly luciferase activity; 72,000 tested, 2.2% active; purified firefly luciferase, luminescence, 8 min; P08659; Potency, µM (titrated, usually from 57.1 µM), usual class: inhibitors; also: nearly all actives have a fitted effect of over 40% in size
Target sequence (P08659 whole entry, looked up): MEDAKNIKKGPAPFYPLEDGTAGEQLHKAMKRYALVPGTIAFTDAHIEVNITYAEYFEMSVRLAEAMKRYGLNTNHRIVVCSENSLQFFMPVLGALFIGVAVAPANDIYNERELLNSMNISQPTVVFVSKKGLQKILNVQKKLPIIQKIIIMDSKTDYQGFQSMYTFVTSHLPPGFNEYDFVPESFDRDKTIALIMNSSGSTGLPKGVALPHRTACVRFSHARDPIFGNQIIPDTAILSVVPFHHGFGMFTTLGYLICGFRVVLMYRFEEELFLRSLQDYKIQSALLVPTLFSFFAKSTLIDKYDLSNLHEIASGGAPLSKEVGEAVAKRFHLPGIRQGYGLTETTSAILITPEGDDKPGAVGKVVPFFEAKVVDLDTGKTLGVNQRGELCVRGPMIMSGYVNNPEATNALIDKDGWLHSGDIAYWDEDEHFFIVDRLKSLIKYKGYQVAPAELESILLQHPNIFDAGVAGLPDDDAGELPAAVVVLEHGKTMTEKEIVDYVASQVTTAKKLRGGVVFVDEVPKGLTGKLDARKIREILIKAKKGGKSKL
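Substrate buffer containing 10 uM ATP (pH 7.2 imidazole, Mg2+, KCl, detergent, BSA) is dispensed, compound pinned in, then luciferase/luciferin detector mix added. After 8 min at ambient temperature, light output is measured.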
IkB sig inh: inhibitors of IkB signaling in ABC-DLBCL cells. 110,000 tested, 0.04% active. ABC-DLBCL IkBa-CBG/CBR dual luciferase ratio, 4 h; response scale: scaled: untreated 0%, proteasome inhibitor 100%. Potency, µM (doses to about 57.1 µM). AID 445; active = well fitted curve in the direction sought with a large enough effect in the signal ratio, not every such curve was filed as active; inconclusive = small, poorly fitted or top-dose-only effect, or a change in a side signal; the % refers to the signal ratio;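 also: the direction sought is a rising ratio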
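In this assay, an IκBα–CBG68 fusion accumulates when IKK-driven degradation is blocked; native CBR normalizes for cell number. OCI-Ly3 cells were treated 4 h with compound and doxycycline, then green and red light read after Chroma-Glo addition.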
IMPase inh: IMPase inhibition in cells | CHO-M1 cells, IP1 accumulation, HTRF TR-FRET ratio | inhibition (IP1 accumulation), % at 46.1 µM | 120,000 tested, under 10 active; active = well fitted curve in the direction sought with a large enough effect in the signal ratio, not every such curve was filed as active; inconclusive = small, poorly fitted or top-dose-only effect, or a change in a side signal; inactive = no such curve, though single readings can be large or run the other way; the % refers to the signal ratio;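 also: cells stimulated with carbachol in lithium chloride buffer; higher means more IMPase inhibition seen as more IP1 and lower FRET ratio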
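Cellular IMPase inhibition is scored as a rise in cytosolic IP1, detected by competitive TR-FRET between d2-labelled IP1 and a europium anti-IP1 antibody. M1-expressing CHO cells were stimulated with carbachol for 30 min at 37C, with lithium (50 mM LiCl) present in the buffer.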
p53ts 39C kill: kills p53ts cells at the nonpermissive temperature; AID 902; 130,000 tested, 1.5% active; Potency, µM (top dose mostly 46.1 µM), hits mostly cytotoxic; H1299-p53A138V viability at 39C, ATP luminescence, 24 h; also: nearly all actives have a fitted effect of over 55% in size
Numbers stand for hits; – = inactive; ? = inconclusive; · = no result shown; ! = a repeat was not active; [ ] = another dose, or the depositor's remark. Shown is part of a subset that was picked to be rich in hits. Unless noted, calls follow the shape of the dose curve; as a rule, active = well fitted curve in the direction sought with a large enough effect; inconclusive = small, poorly fitted or top-dose-only effect, or another doubt; inactive = no such curve, though single readings can be large; an effect the other way counts as inactive or inconclusive.

SMILES	p53ts 32C kill	Hsp90 Hop PPI	FLuc inh	IkB sig inh	IMPase inh	p53ts 39C kill
CC(=O)Nc1ccc(NC(=O)c2ccc3c(c2)CCN3S(=O)(=O)c2ccc(C)cc2)cc1	–	·	·	–	·	–
Cc1ccc(-c2nnc(SCC(=O)c3ccc(Cl)cc3)n2-c2ccccc2)cc1	–	·	·	–	·	–
Cc1ccc(CNc2ccc(N3CCOCC3)cc2)s1	–	–	13µM	–	–	?
CC(=O)N1CCN(c2ccc(NC(=O)c3ccc4c(c3)OCCO4)cc2)CC1	–	–	–	–	–	–
O=C(Cn1cc(SCc2ccccc2F)c2ccccc21)N1CCCCCC1	–	·	·	–	·	–
Cc1cc(N2CCN(C)CC2)nc2ccc(NC(=O)c3ccc(Br)o3)cc12	–	–	–	–	–	–
COc1ccc(C(=O)C(CN2CCOCC2)c2ccccc2)cc1F (stereo not given)	?	–	–	?	–	20µM
COc1cccc(CNC(=O)CCc2c(C)nn(-c3ccc(N4CCOCC4)nn3)c2C)c1	–	·	·	–	·	–
CC(C)Nc1ccc(-c2nc(-c3ccccn3)no2)cc1[N+](=O)[O-]	–	·	·	–	·	–
CC(C)c1ccc(-c2noc(SCC(=O)N3CCCCC3)n2)cc1	12.6µM	·	·	?	·	15.8µM
COc1ccccc1NC(=O)Cn1c(=O)n(CCc2ccccc2)c(=O)c2c3c(sc21)CN(C(C)=O)CC3	–	·	·	?	·	–
Nc1ccc(S(=O)(=O)NCCS(=O)(=O)O)cc1	–[9.22 µM]	–[11 µM]	–[11.4 µM]	–[11.4 µM]	·	–[9.22 µM]
COc1ccc(CCN2CCC(CNC(=O)c3cnn(-c4ccccc4)c3C3CCN(C(=O)OC(C)(C)C)CC3)CC2)cc1	–	·	·	?	·	13µM
Oc1ccc(CNCc2ccccc2)c2cccnc12	–[9.22 µM]	?	–[11.4 µM]	–[11.4 µM]	·	–[9.22 µM]
O=[N+]([O-])c1ccc(O)c(/C=N/Nc2ccccn2)c1	–	·	·	·	–	5.62µM
Cc1ccccc1CSc1ccc(-c2cccs2)nn1	?	·	·	–	·	11.2µM
N=C(N)SCCSC(=N)N	–[9.22 µM]	–[11 µM]	–[11.4 µM]	–[11.4 µM]	·	–[9.22 µM]
COc1ccc2c(c1OC)CCC2=O	–	·	·	·	–	–
Oc1c(CN2CCN(c3ccccn3)CC2)cc(Cl)c2cccnc12	–	7.94µM	–	?	–	–
O=C1CC(Sc2nnnn2C2CCCCC2)C(=O)N1c1ccccc1 (stereo not given)	–	–	16µM	–	–	?
CCOc1ccccc1CNC(=O)CCn1c(=O)c2cccn2c2ccc(F)cc21	–	·	·	?	·	–
CCOC(=O)Cn1nc(N2CCN(c3ccc(F)cc3)CC2)ccc1=O	–	·	·	–	·	–
O=C(CCn1c(=O)c2cccn2c2ccc(F)cc21)NCCc1ccccc1Cl	–	·	·	–	·	?
CCc1ccc2oc(-c3cccc(NC(=O)c4cccnc4)c3)nc2c1	?	–	5µM	–	–	–
N#C/C(=C\c1ccc(O)c(O)c1)C(=O)Nc1ccccc1	?	10µM!	25µM!	?	–	?
SMILES	p53ts 32C kill	Hsp90 Hop PPI	FLuc inh	IkB sig inh	IMPase inh	p53ts 39C kill
C[C@H](NC(=O)/C(C#N)=C/c1ccc(O)c(O)c1)c1ccccc1	–	7.9µM!	–	?	–	–
O=C(Nc1ccc2c(c1)CCCN2C(=O)c1cccs1)c1cccc(C(F)(F)F)c1	–	·	·	?	·	–
CCn1c(/C(C#N)=C/c2ccccc2Cl)nc2ccccc21	–	·	·	?	·	?
Cc1cc(C)cc(Nc2ncc3c(n2)CCCC3=O)c1	–	–	12.6µM	–	–	–
CC1CCC(C(=O)NC(C(=O)OCC(=O)c2ccc(Br)cc2)C(C)C)CC1 (stereo not given)	–	·	·	?	–	–
OCCN1CCN(CCCN2c3ccccc3Sc3ccc(Cl)cc32)CC1	16µM!	–	–	–	–	10µM!
Clc1ccc(Nc2nc(C3CC3)cs2)cc1	·	·	·	·	–	·
CC(C)(C)C1CCc2c(sc(NC(=O)c3cc4ccccc4c(=O)o3)c2C(N)=O)C1 (stereo not given)	–	·	·	?	–	–
CCCN1C(=O)C(Cc2nc3ccccc3c(=O)n2CC)c2cc(Br)ccc21 (stereo not given)	–	·	·	?	·	10µM
CCOc1ccccc1N(C)C(=O)Cn1cnc2onc(-c3ccc(F)cc3)c2c1=O	–	·	·	–	·	–
